Measurements taken from PubChem BioAssay.
Activity calls are given as the source filed them.

How the values were obtained:
[1] = tested on: PRMT1 (protein arginine N-methyltransferase 1); assay: PRMT1 binders on small-molecule microarrays, primary screen, biochemical, small-molecule microarray, 635 nm fluorescence (AID 1088); settings: small-molecule microarray binding, higher = more signal;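 also: binding of Prmt1 protein to compounds spotted on small-molecule microarray slides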
[2] = yeast growth modulation, basal conditions, primary screen, YJM789 clinical isolate, OD600, 24 h (AID 1089);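 also: growth of clinical yeast isolate S. cerevisiae YJM 789 seeded 1000 cells per well; test concentration not given here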; settings: S. cerevisiae YJM789 growth, higher = more signal, called active from +8 up or from −8 down
[3] = fission yeast growth modulation, primary screen, strain 972, OD600, 24 h, no modulator (AID 1090);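 also: basal condition with compound alone and no growth modifier present; test concentration not given here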; settings: S. pombe 972 growth, higher = more signal, called active from +8 up or from −8 down
[4] = S. cerevisiae growth modulation with rapamycin, primary screen, strain BY4716, OD600, 96 h (AID 1091); settings: higher = more signal, called active from +8 up or from −8 down; also: test concentration not given here
[5] = biological target: Torsin-1A-interacting protein 2 (Homo sapiens) (UniProt Q8NFQ8); assay: LULL1 binders on small-molecule microarray, primary screen, cell lysate, human LULL1 lysate, 635/667 nm fluorescence (AID 1092); settings: hLULL1 lysate binding, 635 nm fluorescence, higher = more signal;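 also: probe is lysate of COS7 cells overexpressing human LULL1; score merges per-feature 667 nm fluorescence with signal-to-noise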
[6] = E. coli growth modulation, two-sided OD650, primary screen, E. coli filamentation project, strain DRC41, 24 h (AID 1093); settings: OD650, 24 h, higher = more signal, called active from +8 up or from −8 down;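 also: MC1000 strain lacking acrAB efflux and sulA so SOS filamentation is blocked; test concentration not given here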
[7] = small-molecule microarray binders of probe aLefty2, primary screen, biochemical, biotinylated probe, 635/667 nm fluorescence (AID 1094); settings: higher = more signal;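 also: score merges spot fluorescence near 667 nm with spot signal-to-noise ratio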
[8] = tested on: Noggin (protein binding on small-molecule microarray); assay: Noggin binders on small-molecule microarray, primary screen, biochemical, 635/667 nm fluorescence (AID 1095); settings: 635 nm fluorescence, higher = more signal;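 also: score merges 667 nm feature fluorescence with signal to noise over triplicate slides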
[9] = biological target: Neurogenic locus notch homolog protein 3 (Homo sapiens) (UniProt Q9UM47); assay: NOTCH3 binders on small-molecule microarray, primary screen, biochemical, 635/667 nm fluorescence (AID 1096); settings: NOTCH3 binding, 635 nm fluorescence, higher = more signal
[10] = small-molecule microarray binders of probe aEGFR, primary screen, biochemical, biotinylated probe, 635/667 nm fluorescence (AID 1097); settings: higher = more signal;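 also: probe is a biotinylated anti-EGFR antibody binding compounds printed on slides; score combines fluorescence near 667 nm and signal to noise of each spot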

Chain of Neurogenic locus notch homolog protein 3 (Homo sapiens) (Q9UM47 whole entry, looked up): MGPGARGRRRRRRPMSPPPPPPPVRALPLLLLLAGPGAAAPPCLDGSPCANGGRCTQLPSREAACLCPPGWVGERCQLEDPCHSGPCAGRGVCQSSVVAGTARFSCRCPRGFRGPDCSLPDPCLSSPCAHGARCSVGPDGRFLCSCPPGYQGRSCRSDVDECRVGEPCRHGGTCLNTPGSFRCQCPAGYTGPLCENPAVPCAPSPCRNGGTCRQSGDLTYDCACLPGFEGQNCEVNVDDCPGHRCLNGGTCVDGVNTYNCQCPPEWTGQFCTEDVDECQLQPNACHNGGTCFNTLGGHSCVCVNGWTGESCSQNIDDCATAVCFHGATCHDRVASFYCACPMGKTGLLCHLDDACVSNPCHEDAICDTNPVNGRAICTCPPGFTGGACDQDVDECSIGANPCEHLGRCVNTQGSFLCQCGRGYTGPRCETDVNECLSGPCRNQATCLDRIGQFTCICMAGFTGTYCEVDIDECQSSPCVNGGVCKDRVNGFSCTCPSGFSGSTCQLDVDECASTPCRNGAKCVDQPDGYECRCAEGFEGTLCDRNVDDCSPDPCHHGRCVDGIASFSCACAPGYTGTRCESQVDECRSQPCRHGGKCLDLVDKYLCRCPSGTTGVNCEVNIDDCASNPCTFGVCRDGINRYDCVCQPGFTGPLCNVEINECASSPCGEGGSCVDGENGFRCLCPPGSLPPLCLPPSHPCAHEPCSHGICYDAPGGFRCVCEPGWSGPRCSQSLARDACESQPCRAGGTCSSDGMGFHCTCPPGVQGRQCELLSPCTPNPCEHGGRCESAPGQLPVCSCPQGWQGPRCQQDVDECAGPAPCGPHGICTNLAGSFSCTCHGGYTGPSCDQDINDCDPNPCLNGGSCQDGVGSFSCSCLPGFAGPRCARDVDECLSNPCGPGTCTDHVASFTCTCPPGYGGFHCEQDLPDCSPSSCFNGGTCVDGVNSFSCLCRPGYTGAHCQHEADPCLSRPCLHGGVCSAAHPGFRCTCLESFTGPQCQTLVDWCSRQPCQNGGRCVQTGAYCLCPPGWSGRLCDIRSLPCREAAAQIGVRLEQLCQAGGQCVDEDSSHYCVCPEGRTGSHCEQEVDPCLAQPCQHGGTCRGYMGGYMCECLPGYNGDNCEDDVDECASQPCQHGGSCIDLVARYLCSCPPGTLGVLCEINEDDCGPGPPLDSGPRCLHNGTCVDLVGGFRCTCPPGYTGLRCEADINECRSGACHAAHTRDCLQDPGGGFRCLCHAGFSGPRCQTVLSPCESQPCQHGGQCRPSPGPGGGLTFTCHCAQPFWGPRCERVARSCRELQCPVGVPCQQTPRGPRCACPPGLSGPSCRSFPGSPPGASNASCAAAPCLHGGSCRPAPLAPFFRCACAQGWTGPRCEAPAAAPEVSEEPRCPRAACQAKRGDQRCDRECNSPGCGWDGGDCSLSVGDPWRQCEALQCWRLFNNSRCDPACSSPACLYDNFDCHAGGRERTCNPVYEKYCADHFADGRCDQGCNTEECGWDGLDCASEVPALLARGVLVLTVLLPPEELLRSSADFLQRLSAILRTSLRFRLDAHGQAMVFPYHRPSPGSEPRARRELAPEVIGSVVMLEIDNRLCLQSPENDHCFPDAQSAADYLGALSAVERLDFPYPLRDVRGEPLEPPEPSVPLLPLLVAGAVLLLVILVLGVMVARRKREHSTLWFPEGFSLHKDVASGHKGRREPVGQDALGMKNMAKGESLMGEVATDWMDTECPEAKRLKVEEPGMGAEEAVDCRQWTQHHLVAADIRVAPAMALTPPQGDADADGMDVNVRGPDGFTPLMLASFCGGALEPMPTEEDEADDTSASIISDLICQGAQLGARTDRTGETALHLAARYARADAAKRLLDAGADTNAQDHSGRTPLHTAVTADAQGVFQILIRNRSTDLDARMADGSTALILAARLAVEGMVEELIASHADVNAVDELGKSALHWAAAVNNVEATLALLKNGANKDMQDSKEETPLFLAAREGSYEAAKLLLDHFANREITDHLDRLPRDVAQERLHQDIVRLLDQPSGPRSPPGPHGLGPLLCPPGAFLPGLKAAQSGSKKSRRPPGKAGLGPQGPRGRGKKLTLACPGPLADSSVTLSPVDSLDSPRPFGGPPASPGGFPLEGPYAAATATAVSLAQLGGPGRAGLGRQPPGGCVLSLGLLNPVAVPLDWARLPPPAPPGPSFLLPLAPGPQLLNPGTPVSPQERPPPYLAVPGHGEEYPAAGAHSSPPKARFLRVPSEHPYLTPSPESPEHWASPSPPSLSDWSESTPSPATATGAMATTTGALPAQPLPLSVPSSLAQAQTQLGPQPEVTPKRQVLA
Chain of Torsin-1A-interacting protein 2 (Homo sapiens) (Q8NFQ8 whole entry, looked up): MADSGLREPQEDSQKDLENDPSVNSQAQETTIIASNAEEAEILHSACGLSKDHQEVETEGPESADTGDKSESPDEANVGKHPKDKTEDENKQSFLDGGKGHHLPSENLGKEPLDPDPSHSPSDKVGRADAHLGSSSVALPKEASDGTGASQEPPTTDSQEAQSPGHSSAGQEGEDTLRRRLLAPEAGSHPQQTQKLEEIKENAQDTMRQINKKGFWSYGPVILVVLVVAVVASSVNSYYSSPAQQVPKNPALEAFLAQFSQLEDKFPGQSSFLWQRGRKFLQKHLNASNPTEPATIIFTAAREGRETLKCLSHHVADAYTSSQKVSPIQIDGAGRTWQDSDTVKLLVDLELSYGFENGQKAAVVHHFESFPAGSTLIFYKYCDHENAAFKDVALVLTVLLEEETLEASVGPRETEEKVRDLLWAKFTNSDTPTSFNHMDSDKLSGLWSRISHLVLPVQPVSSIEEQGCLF

Structure (SMILES)	composite z-score [1]	z-score [2]	z-score [3]	z-score [4]	composite z-score [5]	z-score [6]	composite z-score [7]	composite z-score [8]	composite z-score [9]	composite z-score [10]
COc1cc2c(cc1O)C(C)N(Cc1sc3ccccc3c1Cl)CC2 (stereo not given)	-0.77	0.173 (inactive)	-12.3 (active)	-1.6 (inactive)	-0.0038	0.566 (inactive)	0.107	-0.417	-0.88	-0.2
CCCCCCc1nc(-c2ccc(OC)nc2)c(C)c2c1[Si](C(C)C)(C(C)C)OC2	0.319	-0.0796 (inactive)	-0.329 (inactive)	0.182 (inactive)	-0.627	0.836 (inactive)	0.054	0.293	0.0448	-0.131
C=C(CC1([C@@H](NP(=O)(c2ccccc2)c2ccccc2)[C@H]2C[C@@H]2CCCC)CC1)c1cccc(OC)c1	-0.155	0.557 (inactive)	0.832 (inactive)	1.82 (inactive)	1.66	-0.768 (inactive)	0.179	-0.239	0.36	-0.0563
CC1CC/C=C\[C@H]2OC34C=CCN(CCN5CCOCC5)C(=O)[C@H]3N(C(CO)C(C)C)C(=O)[C@@H]4C2C(=O)O1 (stereo not given in full)	1.42	-0.662 (inactive)	-0.145 (inactive)	-0.188 (inactive)	3.2	-0.651 (inactive)	-0.109	0.122	0.398	-0.0332
CO[C@H]1O[C@H](CO)[C@@H](OC(=O)Nc2ccccc2)[C@@H]2OC(=O)[C@@H](Cc3ccccc3)C/C=C/C[C@H](Cc3ccccc3)C(=O)O[C@@H]12	1.2	0.552 (inactive)	-0.0693 (inactive)	1.04 (inactive)	1.41	0.386 (inactive)	0.142	-0.0235	-0.151	-0.0697
CC[C@H]1C2=C3C(CC[C@H]4C(OCc5ccc(F)cc5C(F)(F)F)OC[C@](C)([C@@H]34)N(C(=O)OC(C)(C)C)C2)C(COC(C)=O)C1COC(C)=O (stereo not given in full)	0.454	-0.284 (inactive)	0.387 (inactive)	1.46 (inactive)	2.89	-1.31 (inactive)	0.0909	0.539	1.13	0.0507
COC(=O)Cn1c(C(=O)N(C)C)cc2c1C[C@H]1CN(C(=O)c3ccccc3)[C@@](Cc3ccccc3)(C(=O)OC)[C@@H]21	-0.858	-0.561 (inactive)	-0.103 (inactive)	-0.207 (inactive)	1.36	-0.537 (inactive)	0.0022	0.449	0.0571	0.25
C=C(CCCC)/C(=C/C[C@@H](OC(C)=O)c1ccc(OCCO)cc1)c1cc(C(=O)OC)ccc1OC	1.55	-0.201 (inactive)	-0.52 (inactive)	-0.645 (inactive)	2.27	0.0811 (inactive)	0.0677	0.0148	0.467	-0.0828
COCCOC(=O)N1C(=O)[C@@]2(c3cc(C#CCNC(N)=O)ccc31)[C@H](C(=O)Nc1nc3ccccc3s1)[C@H]1C(=O)O[C@H](c3ccccc3)[C@H](c3ccccc3)N1[C@@H]2c1ccc(O)cc1	1.47	1.45 (inactive)	1.16 (inactive)	1.32 (inactive)	1.35	-0.264 (inactive)	-0.103	0.939	0.986	0.0654
O=C1NC(=O)C2C1C=CC(C(O)C(O)CO)N2Nc1ccccn1 (stereo not given)	0.635	-0.517 (inactive)	0.294 (inactive)	-0.73 (inactive)	0.541	-1.02 (inactive)	-0.343	0.349	0.32	0.0713
CCOC(=O)C1=C[C@@H](C(C)(C)C)N(S(=O)(=O)c2ccc(C)cc2)[C@H]1c1ccc(OC)cc1	1.55	0.443 (inactive)	2.17 (inactive)	1.54 (inactive)	3.07	0.1 (inactive)	-0.0865	1.18	1.09	0.0301
COC(=O)[C@]1(Cc2ccccc2N=[N+]=[N-])N=C(c2ccc(OCCCO)cc2)O[C@@H]1c1ccccc1CN=[N+]=[N-]	1.56	-0.141 (inactive)	0.708 (inactive)	36.8 (active)	2.25	-0.763 (inactive)	0.021	1.23	0.963	0.0258
CC(C)(C)OC(=O)CC[C@]1(C(N)=O)N=C(c2ccc(OCCCO)cc2)O[C@H]1c1ccccc1N=[N+]=[N-]	0.138	1.37 (inactive)	0.138 (inactive)	0.467 (inactive)	2.75	0.626 (inactive)	0.0598	-0.165	0.206	0.141
CC(C)c1ccc(NN2C(C(O)C3=C[C@H]4C[C@@H](C3)C4(C)C)C=CC3C(=O)N(c4ccccc4)C(=O)C32)cc1 (stereo not given in full)	1.32	0.191 (inactive)	-0.0249 (inactive)	0.264 (inactive)	2.6	-0.661 (inactive)	0.363	0.501	1.08	0.114
O=C1NC(=O)C2C1C=CC(C(O)C(c1ccccc1)c1ccccc1)N2Nc1ccccn1 (stereo not given)	0.72	0.583 (inactive)	1.44 (inactive)	-0.968 (inactive)	1.27	-0.519 (inactive)	0.673	-0.0976	0.0943	0.389
CC(C)C[C@H]1NC(=O)CNC(=O)[C@@]23C(=O)N[C@@H](Cc4ccccc4)C2[C@H](C)[C@@]2(C)O[C@H]2C3/C=C/C/C=C\CNC1=O (stereo not given in full)	1.08	-0.599 (inactive)	0.189 (inactive)	-0.612 (inactive)	0.921	-0.743 (inactive)	-0.157	0.104	0.713	-0.105
C=CC[C@]1(C(=O)NCC(O)CO)N=C(c2ccc(OCCCO)cc2)O[C@H]1c1ccccc1CN=[N+]=[N-] (stereo not given in full)	1.01	-0.0604 (inactive)	-0.234 (inactive)	-0.83 (inactive)	3.51	0.384 (inactive)	0.239	-0.62	-0.922	-0.0828
COC(=O)[C@@]1(Cc2ccc(F)cc2)[C@H]2c3cc(C(=O)N4CCCC4)n(Cc4ccc(C(F)(F)F)nc4)c3C[C@H]2CN1C(=O)c1ccccc1	0.428	-0.368 (inactive)	1.17 (inactive)	3.82 (inactive)	2.29	-0.293 (inactive)	0.67	0.373	1.03	0.188
O=C(O)C1=CC[C@H]2C(=O)N(c3ccccc3)C(=O)[C@@H]12	0.964	0.735 (inactive)	1.38 (inactive)	1.52 (inactive)	2.5	-0.148 (inactive)	0.0694	-0.312	1.06	0.186
Cc1ccc(S[C@]2(C(=O)NCc3ccccc3)CC(=O)N(Cc3ccccc3Cl)[C@@H]2c2ccc(CO)cc2)cc1	1.17	0.373 (inactive)	-0.0114 (inactive)	0.227 (inactive)	2.07	-2.31 (inactive)	0.145	-0.761	-0.0303	-0.258
O=C1OCCC/C=C\[C@H]2OC34C=CCN(Cc5ccccc5)C(=O)[C@H]3N(CCO)C(=O)[C@@H]4C12 (stereo not given in full)	0.216	-0.27 (inactive)	-1.72 (inactive)	-0.462 (inactive)	2.22	2.29 (inactive)	0.235	-0.353	0.0094	0.0618
COC(=O)c1ccc(OC)c(/C=C\CC(OC(=O)c2ccncc2)c2ccccc2)c1 (stereo not given)	0.264	-2.64 (inactive)	-2.43 (inactive)	-0.0389 (inactive)	0.179	1.27 (inactive)	-0.0851	0.66	0.0482	-0.0286
COC(=O)[C@@]1(Cc2ccc(OC)cc2)[C@H]2c3cc(C(=O)N(C)C)n(Cc4c(CO)[nH]cc(C)c4=O)c3C[C@H]2CN1C(=O)c1ccccc1	-0.922	0.0886 (inactive)	0.95 (inactive)	-0.622 (inactive)	3.22	-1.28 (inactive)	0.334	0.0072	0.0193	0.215
Cc1cccc([C@H]2C[C@H]3C(Br)=C[C@@]2(CO)C(=O)[C@]32CO2)c1	0.378	-1.54 (inactive)	-2.89 (inactive)	-0.75 (inactive)	2.39	-0.316 (inactive)	-0.114	0.783	0.353	-0.219
C=CCOC(=O)[C@H]1[C@@H]2C(=O)O[C@@H](c3ccccc3)[C@@H](c3ccccc3)N2[C@@H](c2ccc(OCCOC(=O)[C@H]3C[C@H]4C(=O)NCC(=O)N4[C@H]3c3ccc(O)cc3)cc2)[C@]12C(=O)Nc1ccccc12	1.48	1.71 (inactive)	1.61 (inactive)	4.1 (inactive)	2.58	-0.0665 (inactive)	0.0337	1.22	1.09	0.0656
O=C1C2C=CC(C(O)C(c3ccccc3)c3ccccc3)N(Nc3ccccc3F)C2C(=O)N1c1ccccc1 (stereo not given)	1.52	0.504 (inactive)	0.973 (inactive)	1.75 (inactive)	3.58	-1.06 (inactive)	0.0943	0.295	1.02	0.162
COc1cc(Cc2cc3c(c(-c4ccccc4)n2)[Si](C(C)C)(C(C)C)OC3)cc(OC)c1OC	-0.313	0.208 (inactive)	-0.949 (inactive)	-0.573 (inactive)	-0.501	1.22 (inactive)	-0.0991	0.331	-0.108	-0.0864
C=C(COC)C(=O)CC[C@@H](OC(=O)c1ccccc1-c1ccccc1C(=O)O)c1ccccc1OCCO	1.37	-1.4 (inactive)	-1.95 (inactive)	-1.12 (inactive)	-0.225	-0.434 (inactive)	-0.122	0.641	0.586	-0.184
CO[C@H]1O[C@H](CO)[C@@H](OC(=O)Nc2cccc(F)c2)[C@H](OC(=O)Nc2ccc3c(c2)OCO3)[C@@H]1OC(=O)Nc1ccc2c(c1)OCO2	1.53	1.79 (inactive)	1.24 (inactive)	7.48 (inactive)	3.48	-0.0741 (inactive)	0.126	0.691	1.08	-0.039
